Source: PubChem BioAssay

Molecular target: Fibroblast growth factor 2 (Homo sapiens) (UniProt P09038)
Assay: basic fibroblast growth factor binding to printed compounds – biochemical, small-molecule microarray, 635/667 nm fluorescence, primary screen (AID 1133)
Settings: FGF2, fluorescence 635/667, higher = more signal

Fibroblast growth factor 2 (Homo sapiens), sequence (P09038 whole entry, looked up): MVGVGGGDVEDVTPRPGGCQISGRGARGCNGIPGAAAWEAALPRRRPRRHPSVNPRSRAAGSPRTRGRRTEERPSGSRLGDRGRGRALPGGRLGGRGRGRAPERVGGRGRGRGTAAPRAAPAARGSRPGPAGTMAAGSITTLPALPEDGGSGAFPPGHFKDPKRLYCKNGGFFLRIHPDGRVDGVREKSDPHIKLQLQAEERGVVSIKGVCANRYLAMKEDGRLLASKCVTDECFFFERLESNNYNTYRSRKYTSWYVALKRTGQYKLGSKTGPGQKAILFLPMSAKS

Structure (SMILES)	composite z-score
O=C(NCc1ccccc1)[C@@H]1c2ccccc2C(=O)N(C2Cc3ccccc3C2)[C@H]1c1ccc(CO)cc1	0.892
COC(=O)c1c2oc(c1C(=O)OC)C(=O)NC1(CCCCC1)c1cn(nn1)C[C@H](Cc1ccccc1)NC(=O)N[C@H](CO)CC2	0.0141
CCCCCCc1nc(-c2ccc(-c3ccc(Cl)c(Cl)c3)o2)cc2c1[Si](C(C)C)(C(C)C)O[C@H]2c1ccccc1	-0.434
COCCOC(=O)N1C(=O)[C@@]2(c3cc(C#CC4(O)CCCCCC4)ccc31)[C@H](C(=O)Nc1nc3ccccc3s1)[C@H]1C(=O)O[C@H](c3ccccc3)[C@H](c3ccccc3)N1[C@@H]2c1ccc(OCCO)cc1	1.58
COC(=O)[C@@]1(Cc2ccc(OC)cc2)[C@H]2c3cc(C(=O)N4CCCC4)n(CCCNc4ncc(C(F)(F)F)cc4Cl)c3C[C@H]2CN1C(=O)c1ccccc1	-0.167
COC(=O)[C@@]1(Cc2ccc(OC)cc2)[C@H]2c3cc(C(=O)N4CCCC4)n(CCc4ccc(O)c(O)c4)c3C[C@H]2CN1C(=O)c1ccccc1	-0.736
Cc1c(NC(=O)/C(C#N)=C/c2cccc([N+](=O)[O-])c2)c(=O)n(-c2ccccc2)n1C	0.793
C[N+](C)(C)CCCC[C@@H]1NC(=O)[C@@H]2C[C@H](C(=O)NCCCCCCNC(=O)CS)[C@H](c3ccc(O)cc3)N2C1=O	-0.117
COC(=O)[C@@]1(Cc2ccccc2)[C@H]2c3cc(C(=O)N4CCCC4)n(Cc4ccc(O)c(OC)c4)c3C[C@H]2CN1C(=O)c1ccccc1	-0.638
O=C1O[C@@H](c2ccccc2)[C@@H](c2ccccc2)N2[C@@H](c3ccccc3OCCO)[C@]3(C(=O)Nc4ccccc43)[C@@H](C(=O)O)[C@H]12	-0.166
